Measured values from PubChem BioAssay (Tox21).
Records with an inconclusive call do not appear. Calls of active or inactive are those of the source. Unless noted, the call rests on the fitted dose curve; in most records, active means well fitted curve in the direction sought with a large enough effect in the repeat runs; inconclusive means weak or mixed curves; inactive means no such curve, though single readings can be large; an effect the other way counts as inactive or inconclusive.

Legend:
[1] = qHTS assay to identify small molecule agonists of the peroxisome proliferator-activated receptor delta (PPARd) signaling pathway - cell viability counter screen (AID 743211); further: nearly all actives have a fitted effect of over 55% in size
Outline: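 Counter screen for cytotoxicity run in parallel with the PPARd reporter screen. Beta-lactamase reporter HEK293H cells exposed to compounds 17 h; ATP-based CellTiter-Glo luminescence quantified viability.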

[2] = target: Peroxisome proliferator-activated receptor delta (Homo sapiens) (UniProt Q03181); assay: qHTS assay to identify small molecule agonists of the peroxisome proliferator-activated receptor delta (PPARd) signaling pathway (AID 743212; calls by dose curve)
Outline: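 GeneBLAzer PPARd UAS-bla HEK293H cells (beta-lactamase reporter under UAS control), plated and rested 5 h at 37 C, then exposed to compounds in DMSO at 37 C; LiveBLAzer B/G FRET substrate added, 2 h room temperature, fluorescence read.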

[3] = qHTS assay to identify small molecule antagonists of the peroxisome proliferator-activated receptor delta (PPARd) signaling pathway - cell viability counter screen (AID 743213); further: nearly all actives have a fitted effect of over 50% in size
Outline: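 Viability counter-screen, qHTS format: PPARd-bla HEK293H, L165041 300 nM final, 17 h compound exposure at 37 C, CellTiter-Glo luminescence after 30 min RT.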

[4] = target: Peroxisome proliferator-activated receptor delta (Homo sapiens) (UniProt Q03181); assay: qHTS assay to identify small molecule antagonists of the peroxisome proliferator-activated receptor delta (PPARd) signaling pathway (AID 743215; active means well fitted inhibition curve with a large enough effect in the signal ratio in the repeat runs, not every such curve was filed as active; the % refers to the signal ratio;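 further: cells stimulated with agonist L165041 at 300 nM final during compound exposure; series mostly up to about 62 µM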)
Outline: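 With L165041 present at 300 nM final, compounds were incubated 17 h at 37 C on PPARd UAS-bla HEK293H cells. A FRET-based beta-lactamase substrate was then applied for 2 h at room temperature and fluorescence intensity recorded.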

[5] = qHTS assay to identify small molecule antagonists of the farnesoid-X-receptor (FXR) signaling pathway - cell viability counter screen (AID 743221; active means well fitted cell-killing curve with a large enough effect in the repeat runs, not every such curve was filed as active; further: nearly all actives have a fitted effect of over 50% in size)
Outline: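 Multiplexed counter screen: viability of FXR-bla HEK 293T cells under agonist stimulation by chenodeoxycholic acid (50 uM, final) and test compound for 16 h at 37 C, measured by CellTiter-Glo luminescence in the reporter wells.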

[6] = target: Vitamin D3 receptor (Homo sapiens) (UniProt P11473); assay: qHTS assay to identify small molecule agonists of the vitamin D receptor (VDR) signaling pathway (AID 743222; calls by dose curve)
Outline: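 VDR-bla cells were seeded, left 4 h, treated with compounds in DMSO for 16 h, incubated 2 h at RT with B/G FRET substrate, and read for fluorescence.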

[7] = target: Vitamin D3 receptor (Homo sapiens) (UniProt P11473); assay: qHTS assay to identify small molecule antagonists of the vitamin D receptor (VDR) signaling pathway (AID 743223; active means well fitted inhibition curve with a large enough effect in the signal ratio in the repeat runs, not every such curve was filed as active; the % refers to the signal ratio)
Outline: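 Cells carrying a VDR-driven beta-lactamase reporter (VDR-bla) were co-treated with compound and 3 nM final 1alpha,25-dihydroxyvitamin D3 for 16 h at 37C; reporter activity was measured as FRET substrate fluorescence after 2 h at room temperature.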

[8] = qHTS assay to identify small molecule agonists of the vitamin D receptor (VDR) signaling pathway - cell viability counter screen (AID 743224); further: series mostly up to about 63 µM; nearly all actives have a fitted effect of over 50% in size
Outline: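 Here cell health was gauged by luminescent ATP detection (CellTiter-Glo, 30 min RT) in VDR-bla cells that had been incubated with test compounds for 16 h at 37C and 5% CO2.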

[9] = qHTS assay to identify small molecule antagonists of the vitamin D receptor (VDR) signaling pathway - cell viability counter screen (AID 743225); further: nearly all actives have a fitted effect of over 50% in size
Outline: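 HEK293T VDR-bla; cpd + 1a,25-(OH)2D3 3 nM final, 16 h 37C/5% CO2; B/G FRET substrate 2 h RT; then CellTiter-Glo 30 min RT, luminescence.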

[10] = qHTS assay to identify small molecule agonists of the NFkB signaling pathway (AID 1159509; active means well fitted curve in the direction sought with a large enough effect in the signal ratio in the repeat runs, not every such curve was filed as active; the % refers to the signal ratio; further: series mostly up to about 61 µM)
Outline: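 After overnight attachment, reporter cells received test compounds, DMSO or positive controls and were incubated 5 hr at 37 C. FRET substrate was then added for 1.5 hr at room temperature before dual-emission fluorescence reading.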

[11] = qHTS assay to identify small molecule agonists of the NFkB signaling pathway - cell viability counter screen (AID 1159515; calls by dose curve; further: series mostly up to about 61 µM; nearly all actives have a fitted effect of over 55% in size)
Outline: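 5 hr compound treatment of NFkB-bla ME-180 cells (2,000/well, seeded overnight beforehand), followed by reporter substrate for 1.5 hr. CellTiter-Glo added afterward; luminescence after 30 min RT.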

[12] = qHTS assay to identify small molecule agonists of the endoplasmic reticulum stress response signaling pathway - cell viability counter screen (AID 1159517; calls by dose curve)
Outline: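 Luminescence readout: CellTiter-Glo, 30 min RT, same wells as the ESRE-bla reporter read. HeLa ESRE-bla, 1,500 cells/well, o/n 37 C; cpd 5 hr 37 C/5% CO2.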

[13] = qHTS assay to identify small molecule antagonists of the retinoid-related orphan receptor gamma (ROR-gamma) signaling pathway - cell viability counter screen (AID 1159520); further: nearly all actives have a fitted effect of over 50% in size
Outline: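 Tet-on ROR gamma CHO cells (1,000/well) were plated 4 hr, given compounds in DMSO for 2 hr at 37 C, then induced with 1 uM final doxycycline for 16 hr. Viability was read as ATP by CellTiter-Glo luminescence after 30 min.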

[14] = target: Nuclear receptor ROR-gamma (Homo sapiens) (UniProt P51449); assay: qHTS assay to identify small molecule antagonists of the retinoid-related orphan receptor gamma (ROR-gamma) signaling pathway (AID 1159521)
Outline: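 Cells were plated, rested 4 h at 37 C, exposed to compounds for 2 h, then given 1 uM final doxycycline hyclate to induce RORγ expression. After 16 h, ONE-Glo luminescence from the ROR response element reporter was measured.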

[15] = qHTS assay to identify small molecule agonists of the AP-1 signaling pathway (AID 1159526; calls by dose curve)
[16] = target: Bile acid receptor (Homo sapiens) (UniProt Q96RI1); assay: qHTS assay to identify small molecule antagonists of the farnesoid-X-receptor (FXR) signaling pathway (AID 743217; active means well fitted inhibition curve with a large enough effect in the signal ratio in the repeat runs, not every such curve was filed as active; the % refers to the signal ratio)
Outline: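 In this cell-based antagonist screen, inhibition of CDCA-driven (50 uM final) UAS-beta-lactamase expression in HEK 293T cells was measured by FRET fluorescence following 16 h compound exposure at 37 °C.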

[17] = qHTS assay to identify small molecule agonists of the farnesoid-X-receptor (FXR) signaling pathway - cell viability counter screen (AID 743218); further: nearly all actives have a fitted effect of over 45% in size
Outline: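 After 16 h at 37 C with test compounds, FXR-bla HEK 293T cells were given LiveBLAzer B/G substrate for 2 h at RT and then CellTiter-Glo; luminescence was taken after 30 min.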

[18] = target: Bile acid receptor (Homo sapiens) (UniProt Q96RI1); assay: qHTS assay to identify small molecule agonists of the farnesoid-X-receptor (FXR) signaling pathway (AID 743220; active means well fitted activation curve with a large enough effect in the signal ratio in the repeat runs, not every such curve was filed as active; the % refers to the signal ratio)
Outline: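 Beta-lactamase reporter under UAS control in GeneBLAzer FXR HEK 293T cells (5000/well) measured with LiveBLAzer FRET substrate after 2 h at room temperature. Compound exposure lasted 16 h at 37C.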

[19] = qHTS assay to identify small molecule agonists of the AP-1 signaling pathway - cell viability counter screen (AID 1159525; calls by dose curve; further: nearly all actives have a fitted effect of over 55% in size)
Outline: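 ME-180 AP-1-bla, 2500 cells/well, Opti-MEM + 0.5% dialyzed FBS; overnight 37 °C; cpd 15-pt titration, 5 h 37 °C; CellTiter-Glo 30 min RT; luminescence read; normalised to TOAB and DMSO controls.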

[20] = qHTS assay to identify small molecule agonists of the endoplasmic reticulum stress response signaling pathway (AID 1159516; active means well fitted activation curve with a large enough effect in the signal ratio in the repeat runs, not every such curve was filed as active; the % refers to the signal ratio)
Outline: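 Reporter HeLa cells (ESRE-beta-lactamase) underwent 5 hr compound incubation at 37 C and 5% CO2 in quantitative HTS format. Detection followed 2 hr of FRET substrate loading at room temperature.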

Measured: Potency

Chain of Bile acid receptor (Homo sapiens) (Q96RI1 whole entry, looked up): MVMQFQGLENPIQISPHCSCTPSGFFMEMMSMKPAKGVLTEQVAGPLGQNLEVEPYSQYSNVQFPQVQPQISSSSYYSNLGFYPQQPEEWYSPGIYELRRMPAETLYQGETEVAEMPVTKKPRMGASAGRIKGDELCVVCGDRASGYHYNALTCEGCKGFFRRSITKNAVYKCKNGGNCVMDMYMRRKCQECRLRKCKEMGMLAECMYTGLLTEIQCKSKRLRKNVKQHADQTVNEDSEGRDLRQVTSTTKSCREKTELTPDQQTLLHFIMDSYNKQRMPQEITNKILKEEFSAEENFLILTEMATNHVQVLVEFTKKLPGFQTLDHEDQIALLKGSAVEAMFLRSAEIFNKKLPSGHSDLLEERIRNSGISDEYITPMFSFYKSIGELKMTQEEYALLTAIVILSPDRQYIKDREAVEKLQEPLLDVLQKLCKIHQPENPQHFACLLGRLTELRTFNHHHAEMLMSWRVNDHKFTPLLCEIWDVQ
Chain of Peroxisome proliferator-activated receptor delta (Homo sapiens) (Q03181 whole entry, looked up): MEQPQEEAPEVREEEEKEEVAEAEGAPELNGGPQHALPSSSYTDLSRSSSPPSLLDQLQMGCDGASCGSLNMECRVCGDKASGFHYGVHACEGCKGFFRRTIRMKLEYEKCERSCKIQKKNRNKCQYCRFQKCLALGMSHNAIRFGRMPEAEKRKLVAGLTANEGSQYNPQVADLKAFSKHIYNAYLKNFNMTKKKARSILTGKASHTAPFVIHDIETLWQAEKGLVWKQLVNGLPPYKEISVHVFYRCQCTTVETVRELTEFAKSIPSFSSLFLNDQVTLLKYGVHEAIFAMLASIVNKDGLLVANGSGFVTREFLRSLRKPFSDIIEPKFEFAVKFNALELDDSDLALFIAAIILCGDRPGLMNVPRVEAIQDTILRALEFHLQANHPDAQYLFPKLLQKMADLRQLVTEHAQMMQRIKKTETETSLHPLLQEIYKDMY
Chain of Vitamin D3 receptor (Homo sapiens) (P11473 whole entry, looked up): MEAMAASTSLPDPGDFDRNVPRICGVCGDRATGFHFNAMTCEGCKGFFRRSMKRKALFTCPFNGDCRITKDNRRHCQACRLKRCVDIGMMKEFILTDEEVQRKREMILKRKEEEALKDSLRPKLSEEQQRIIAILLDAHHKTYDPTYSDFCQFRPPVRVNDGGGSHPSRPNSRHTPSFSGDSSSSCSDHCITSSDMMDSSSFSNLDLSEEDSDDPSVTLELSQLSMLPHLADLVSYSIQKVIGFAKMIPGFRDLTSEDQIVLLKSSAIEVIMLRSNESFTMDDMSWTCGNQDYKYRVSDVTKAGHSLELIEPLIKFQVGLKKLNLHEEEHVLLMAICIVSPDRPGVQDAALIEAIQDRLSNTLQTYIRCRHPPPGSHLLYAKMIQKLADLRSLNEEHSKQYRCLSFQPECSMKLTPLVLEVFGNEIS

CCCCCN(CCCOC)C(=O)C(CCC(=O)O)NC(=O)c1ccc(Cl)c(Cl)c1 (configuration not stated)
inactive: [1] | [2] | [3] | [4] | [5] | [6] | [7] | [8] | [9] | [10] | [11] | [12] | [13] | [14] | [15]

O=C1c2ccccc2-c2ccccc21
inactive: [1] | [2] | [3] | [4] | [16] | [17] | [18] | [5] | [8] | [9] | [10] | [11] | [13] | [14] | [19] | [15]

NS(=O)(=O)c1cc2c(cc1Cl)NC(C(Cl)Cl)NS2(=O)=O (configuration not stated)
inactive: [1] | [2] | [3] | [16] | [17] | [18] | [5] | [6] | [8] | [9] | [10] | [11] | [12] | [13] | [14] | [19] | [15]

NC(=O)NNC(N)=O
inactive: [1] | [2] | [3] | [4] | [16] | [17] | [18] | [5] | [6] | [9] | [10] | [11] | [13] | [19] | [15]

COc1ccc(OC)c(NC(=O)CC(C)=O)c1
inactive: [1] | [2] | [3] | [17] | [5] | [6] | [7] | [8] | [9] | [10] | [11] | [20] | [14] | [19] | [15]

O=CN1CCOCC1
inactive: [1] | [2] | [3] | [4] | [17] | [5] | [8] | [9] | [10] | [11] | [12] | [13] | [19] | [15]

Cn1c(=O)c2c(ncn2CC2OCCO2)n(C)c1=O
inactive: [1] | [2] | [3] | [4] | [16] | [17] | [18] | [5] | [8] | [9] | [10] | [11] | [12] | [13] | [14] | [19] | [15]

CC(=O)c1ccc(OCC(=O)N2CCCCC2)cc1
inactive: [1] | [2] | [3] | [4] | [16] | [17] | [18] | [5] | [6] | [7] | [8] | [9] | [10] | [11] | [12] | [13] | [14] | [19] | [15]

C=C[Si](C)(C)O[Si](C)(C)C=C
inactive: [1] | [3] | [17] | [5] | [6] | [7] | [8] | [9] | [10] | [11] | [12] | [13] | [14] | [19] | [15]

C[C@H](CCC(=O)O)[C@H]1CC[C@H]2[C@@H]3[C@H](O)C[C@@H]4C[C@H](O)CC[C@]4(C)[C@H]3C[C@H](O)[C@]12C
inactive: [1] | [3] | [16] | [17] | [18] | [5] | [8] | [9] | [10] | [11] | [12] | [14] | [19] | [15]

O=C1OC(=O)c2ccccc21
inactive: [1] | [2] | [3] | [4] | [16] | [5] | [6] | [7] | [8] | [10] | [11] | [13] | [14] | [19] | [15]

CCCCC(CC)COC(=O)c1ccccc1 (configuration not stated)
inactive: [1] | [2] | [3] | [4] | [17] | [5] | [7] | [8] | [9] | [10] | [11] | [13] | [14] | [19] | [15]

COC(=O)CCC(=O)O
inactive: [1] | [3] | [17] | [5] | [6] | [7] | [8] | [9] | [10] | [11] | [20] | [14] | [15]

NS(=O)(=O)c1cc2c(cc1Cl)NC(CC1CCCC1)NS2(=O)=O (configuration not stated)
inactive: [1] | [3] | [16] | [17] | [18] | [5] | [6] | [7] | [9] | [10] | [11] | [12] | [14] | [15]

CCOc1ccc(NC(=O)OC(C)C)cc1OCC
inactive: [1] | [3] | [4] | [16] | [17] | [18] | [5] | [6] | [7] | [8] | [9] | [10] | [11] | [12] | [14] | [15]

Cc1cc(O)c2c(c1)C(=O)c1cccc(O)c1C2=O
inactive: [1] | [2] | [3] | [4] | [16] | [17] | [18] | [5] | [6] | [7] | [8] | [9] | [10] | [11] | [12] | [13] | [15]
